The list is not random: actives were taken first. Their share in the collection is about 6.8%.
Pf Dd2 growth – P. falciparum Dd2 growth inhibition. actives 2.3% (n = 94,000). SYBR Green, 72 h; hits give low values. activity change, % at 10 µM; in the data active = activity change below about -80%; inconclusive = no clear call, values can overlap the other calls
C diff growth – blocks growth of Clostridium difficile; growth activity, negative = inhibition, % at 16 µg/mL (by protocol); actives 0.25% (n = 86,000); Clostridium difficile clinical isolate growth, OD600, 24 h; hits give low values;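 active = mean growth activity at or below -80% and every replicate also at or below -80%; inconclusive = mean at or below -80% but some replicate above -80%; inactive = mean growth activity above -80%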
T cruzi growth – blocks T. cruzi growth in NIH3T3 culture. actives 5.9% (n = 77,000). inhibition, % at 8.34 µM. T. cruzi beta-gal in NIH3T3, GalScreen luminescence, 90 h;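 active = mean inhibition above about 93%, with at least 55% of replicates each passing it, limit read from the data, passing the limit was not always enough; inconclusive = only one of those two conditions holds; inactive = neither condition holds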
Large screens that a line does not name were inactive; ! = not active in a repeat.

C[C@H](CO)N1C[C@H](C)[C@@H](CN(C)Cc2ccc(Cl)c(Cl)c2)Oc2ccc(NC(=O)Cc3cn(C)c4ccccc34)cc2CC1=O	none
Cc1ccc(S(=O)(=O)N(C)C[C@@H]2Oc3ccc(NC(=O)CCCCCC(=O)Nc4ccccc4N)cc3CC(=O)N([C@H](C)CO)C[C@@H]2C)cc1	Pf Dd2 growth -87
C[C@H]1CN([C@@H](C)CO)C(=O)CCCn2nncc2CO[C@@H]1CN(C)C(=O)Nc1ccc(N2CCCCC2)cc1	Pf Dd2 growth -90.1!
C[C@@H]1CN([C@@H](C)CO)C(=O)c2cc(NC(=O)c3ccccc3)ccc2O[C@@H](C)CCCCO[C@H]1CN(C)Cc1ccc(C(F)(F)F)cc1	Pf Dd2 growth -84
CCCN(C)C[C@H]1Oc2cc(C#Cc3cccc(F)c3)ccc2S(=O)(=O)N([C@H](C)CO)C[C@H]1C	none (no result: Pf Dd2 growth)
CNC[C@H]1Oc2c(NC(=O)NC3CCCCC3)cccc2C(=O)N([C@@H](C)CO)C[C@@H]1C	none
CCS(=O)(=O)Nc1ccc2c(c1)C(=O)N(C)[C@@H]1CC[C@H](CC(=O)N3CCN(C)CC3)O[C@@H]1CO2	none
C[C@H]1CN([C@@H](C)CO)S(=O)(=O)c2ccc(C#CC3CC3)cc2O[C@H]1CN(C)C(=O)c1cccc(F)c1	none (no result: T cruzi growth)
C[C@@H]1CN([C@H](C)CO)S(=O)(=O)c2ccc(C3=CCCCC3)cc2O[C@H]1CN(C)Cc1cccc(C(=O)O)c1	none
C[C@@H]1CN([C@@H](C)CO)C(=O)c2cc(NS(=O)(=O)c3cccs3)ccc2O[C@@H](C)CCCCO[C@@H]1CN(C)C(=O)Nc1cccc2ccccc12	Pf Dd2 growth inconclusive
CCC(=O)N1CC2(C1)CN(Cc1cc(F)ccc1F)[C@H](CO)c1[nH]c3cc(OC)ccc3c12	Pf Dd2 growth -90 (no result: T cruzi growth)
Cc1noc(C)c1S(=O)(=O)N(C)C[C@H]1OCCCC[C@@H](C)Oc2ccc(NC(=O)c3ccccc3)cc2C(=O)N([C@@H](C)CO)C[C@@H]1C	Pf Dd2 growth -84
C[C@@H]1CN([C@@H](C)CO)C(=O)CCCn2nncc2CO[C@@H]1CN(C)Cc1cccnc1	none
C[C@@H]1CCCCO[C@H](CN(C)C(=O)c2ccccc2)[C@@H](C)CN([C@@H](C)CO)C(=O)c2cc(NC(=O)Nc3ccc4c(c3)OCO4)ccc2O1	Pf Dd2 growth -81
C[C@@H]1CN([C@@H](C)CO)C(=O)c2cc(NC(=O)Nc3ccccc3)ccc2O[C@@H](C)CCCCO[C@H]1CN(C)C(=O)c1ccccc1	none (no result: C diff growth, T cruzi growth)
C[C@H]1CN([C@@H](C)CO)C(=O)c2cc(/C=C/c3ccccc3)cnc2O[C@H]1CN(C)S(=O)(=O)c1ccccc1	none
COc1ccc(S(=O)(=O)N(C)C[C@H]2OCc3ccccc3-c3c(n(C)c4ccccc34)C(=O)N([C@@H](C)CO)C[C@H]2C)cc1	Pf Dd2 growth -83 (no result: C diff growth)
C[C@@H]1CCCCO[C@@H](CN(C)C(=O)Nc2ccc(F)cc2)[C@H](C)CN([C@H](C)CO)C(=O)c2cc(NC(=O)CCCN(C)C)ccc2O1	none (no result: T cruzi growth)
N#C[C@@H]1[C@H](c2ccccc2)[C@@H](CO)N1C(=O)C1CCCC1	none
C[C@@H]1CN([C@@H](C)CO)C(=O)c2c(c3ccccc3n2C)-c2ccccc2CO[C@@H]1CN(C)C(=O)Nc1ccnc(N2CCOCC2)c1	none (no result: T cruzi growth)
COc1ccc(S(=O)(=O)Nc2ccc3c(c2)C(=O)N([C@@H](C)CO)C[C@H](C)[C@H](CN(C)C(=O)Nc2cccc4ccccc24)OCCCC[C@@H](C)O3)cc1	Pf Dd2 growth -82.3 (no result: T cruzi growth)
CO[C@@H]1CN(C)C(=O)c2ccc(NC(=O)NC(C)C)cc2OC[C@@H](C)N(C(=O)C2CCC2)C[C@H]1C	none (no result: T cruzi growth)
CCc1cnc(N2[C@H](C#N)[C@H](c3ccc(C#CCC4CCCC4)cc3)[C@H]2CO)s1	none
C[C@@H]1CCCCO[C@H](CN(C)CC2CCCCC2)[C@H](C)CN([C@H](C)CO)C(=O)c2cc(NC(=O)Nc3cccc4ccccc34)ccc2O1	Pf Dd2 growth -88
COc1ccc(S(=O)(=O)N(C)C[C@@H]2Oc3ccc(NC(=O)CCCCCC(=O)Nc4ccccc4N)cc3CC(=O)N([C@@H](C)CO)C[C@@H]2C)cc1	Pf Dd2 growth -92
CO[C@@H]1CN(C)C(=O)c2ccc(NS(=O)(=O)c3ccccc3)cc2OC[C@H](C)NC[C@H]1C	none (no result: C diff growth)
COc1cccc(NC(=O)N2[C@H](CNC(C)C)[C@H](c3ccccc3)[C@@H]2CO)c1	none (no result: C diff growth)
CO[C@@H]1CN(C)C(=O)c2ccc(NS(=O)(=O)CC(F)(F)F)cc2OC[C@@H](C)N(Cc2nccs2)C[C@H]1C	none (no result: C diff growth)
COc1ccccc1NC(=O)N(C)C[C@@H]1OCc2ccccc2-c2ccccc2C(=O)N([C@@H](C)CO)C[C@H]1C	Pf Dd2 growth -86
COc1ccc(NC(=O)Nc2ccc3c(c2)C(=O)N([C@H](C)CO)C[C@@H](C)[C@H](CN(C)S(C)(=O)=O)OCCCC[C@@H](C)O3)cc1	none
CC(=O)N(C)C[C@@H]1OCc2ccccc2-c2c(n(C)c3ccccc23)C(=O)N([C@@H](C)CO)C[C@H]1C	none (no result: C diff growth)
COc1ccc2c3c([nH]c2c1)[C@H](CO)N(CC1CC1)CC31CCN(Cc2ccccc2F)CC1	Pf Dd2 growth -85 (no result: T cruzi growth)
COc1ccc(NC(=O)N(C)C[C@@H]2Oc3ncc(/C=C/c4ccccc4)cc3C(=O)N([C@H](C)CO)C[C@@H]2C)cc1	T cruzi growth inconclusive
C[C@@H]1CN([C@@H](C)CO)C(=O)c2cccc(NC(=O)Nc3ccc(F)cc3)c2O[C@H]1CN(C)Cc1ccc(C(=O)Nc2ccccc2N)cc1	Pf Dd2 growth -82 (no result: T cruzi growth)
C[C@H]1CN([C@@H](C)CO)C(=O)c2cccc(NC(=O)Nc3ccc(F)cc3)c2O[C@@H]1CN(C)Cc1ccc(C(=O)Nc2ccccc2N)cc1	Pf Dd2 growth -83 (no result: T cruzi growth)
COc1ccccc1-c1ccc2c(c1)O[C@H](CN(C)Cc1ccc3c(c1)OCO3)[C@@H](C)CN([C@H](C)CO)S2(=O)=O	Pf Dd2 growth -84 (no result: T cruzi growth)
C[C@@H]1CN([C@H](C)CO)C(=O)c2c(c3ccccc3n2C)-c2ccccc2CO[C@H]1CN(C)Cc1ccc2c(c1)OCO2	none (no result: T cruzi growth)
COc1cccc(-c2cnc3c(c2)C(=O)N([C@H](C)CO)C[C@H](C)[C@H](CN(C)Cc2ccccc2)O3)c1	none
Cc1ccc(-c2cnc3c(c2)C(=O)N([C@H](C)CO)C[C@@H](C)[C@@H](CN(C)Cc2ccccc2F)O3)cc1	none

Compound activity from PubChem BioAssay.
